HT1080-NT tox: kills 2HG-producing HT-1080-NT fibrosarcoma cells | HT-1080-NT fibrosarcoma viability, CellTiter-Glo ATP luminescence, 48 h | Potency, µM (doses to about 46.1 µM), without a hit: at the top dose activity, negative = less viability, actives largely listed as cytotoxic | 1.6% of 360,000 active;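 further: NT is the 2HG producing partner of a matched IDH1 knockdown line; potency means the concentration at half of the fitted maximal effect; 0% = DMSO-treated cells and -100% = media-only wells without cells; nearly all actives have a fitted effect of over 55% in size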
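Read-out is CellTiter-Glo luminescence after 10 minutes at room temperature, following 48 hours' compound treatment of HT-1080-NT cells (750 cells/well, RPMI, 5% FBS, 37 degrees C).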
IL1B secr inh: inhibitors of inflammasome signaling (IL-1 beta secretion). THP-1 LPS/ATP IL-1B secretion, AlphaLISA, 16 h; active compounds read low. activity change, % at 57.5 µM. AID 743279. 4.7% of 360,000 active; in the data active means activity change below about -50%; inconclusive means mostly about -30% to -49%
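THP-1 cells pretreated 1 hr with compounds (up to 57.5 uM final), then stimulated with LPS (250 ng/mL final) plus ATP (1.25 mM final); secreted IL-1B measured by AlphaLISA after 16 hr, decreased signal indicating inhibition.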
TDP1 cell CPT: DT40-hTDP1 cell growth loss with CPT; chicken DT40 Tdp1-/-;hTDP1 cells + 20 nM CPT, ATP luminescence, 48 h; Potency, µM (doses to about 46.2 µM), for inactives: top-dose activity change, negative = growth inhibition, hits mostly inhibitors; 12% of 420,000 active; AID 686979; further: potency means the concentration at half of the fitted maximal effect; nearly all actives have a fitted effect of over 55% in size
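Cell growth measured by CellTiter-Glo luminescence after a minimum 48 h, 37 C compound exposure with 20 nM CPT in Tdp1-knockout DT40 cells stably expressing hTDP1, seeded 400/well; qHTS titration format.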
HT1080 IDH1KD tx: HT-1080 IDH1 knockdown cell toxicity (counter line); HT-1080 IDH1 knockdown viability, ATP luminescence, 48 h; Potency, µM (highest dose often 46.1 µM), for the others: at the highest dose activity, negative = toxicity, hits mostly cytotoxic; 2% of 360,000 active; AID 686971;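 further: potency means the concentration at half of the fitted maximal effect; 0% = DMSO wells and -100% = cell-free medium wells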
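HT-1080-IDH1KD cells (IDH1 knocked down), 750/well in RPMI with 5% FBS, treated with compound 48 h at 37 degrees C. Viability by CellTiter-Glo luminescence, normalised to DMSO and no-cell wells; concentration-response curves classed.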
DT40 TDP1 no CPT: qHTS for Inhibitors of human tyrosyl-DNA phosphodiesterase 1 (TDP1): qHTS in cells in absence of CPT; Potency, µM (highest dose often 46.2 µM), for inactives: at the top dose activity change, negative = growth inhibition, hits mostly inhibitors; 15% of 420,000 active; DT40 Tdp1-/- hTDP1 cells, no CPT, ATP luminescence, 48 h; further: potency means the concentration at half of the fitted maximal effect; nearly all actives have a fitted effect of over 55% in size
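Seeded 400 DT40-hTDP1 cells/well (vehicle DMSO, no 20 nM CPT); pinned compounds; ≥48 hr at 37 °C; CellTiter-Glo luminescence as viability measure.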
Starred values were filed as active, the others as inactive; ? = inconclusive; . = no result shown; [ ] = another dose, or the depositor's remark. Most compounds without a hit are left out; they make up all but 19% or so of the library. Unless noted, the call rests on the fitted dose curve; in most records, active means well fitted curve in the direction sought with a large enough effect; inconclusive means small, poorly fitted or top-dose-only effect, or another doubt; inactive means no such curve, though single readings can be large; an effect the other way counts as inactive or inconclusive. Unless noted, on the % scale 0 is the no-effect control and ±100 the full control effect.

SMILES	HT1080-NT tox	IL1B secr inh	TDP1 cell CPT	HT1080 IDH1KD tx	DT40 TDP1 no CPT
O=C(Nc1nc2n(n1)C(c1ccc(F)cc1)C=C(c1ccccc1)N2)c1ccco1 (configuration not stated)	.	.	16.4µM*	.	23.1µM*
COc1cccc(CNC(=O)Nc2ccc3c(c2)N(C)C(=O)c2ccccc2S3)c1	.	.	23.1µM*	.	?
O=C(/C=C/c1ccccc1)Nc1cccc(C(=O)NCCCc2ccccc2)c1	-3.6%	2.6	?	-4.8%	?
CCN1C(=O)[C@H]2[C@@H](c3ccc(OC)cc3)N[C@]3(CCCN(Cc4ccc(C(F)(F)F)cc4)C3=O)[C@H]2C1=O	0.4%	1.0	?	-1.2%	18.4µM*
Cc1cccc(NC(=O)c2nc[nH]c2C(=O)NCCCCNC(=O)c2[nH]cnc2C(=O)Nc2cccc(C)c2)c1	2.4%	26.7	14.6µM*	8.3%	20.6µM*
O=C(CSCc1cccc(Cl)c1)N/N=C/c1ccc(OCC(=O)N2CCCCC2)cc1	-27.3%	-73.7*	16.4µM*	-25.0%	15.8µM*
NNc1nc2c(-c3cccc(C(F)(F)F)c3)nnn2c2ccccc12	20.6µM*	-12.1	-119.1%	20.6µM*	-106.4%
CN(C)c1ccc(-c2ccnc3c2CC(C)(C(=O)NCc2cccc(Cl)c2)O3)cc1 (configuration not stated)	?	?	23.1µM*	?	20.6µM*
Cc1cccc(NS(=O)(=O)c2cccc(C(=O)N3CCC3)c2)c1	-5.2%	-3.9	-17.5%	-0.4%	-19.9%
NS(=O)(=O)c1ccc(CNC(=O)c2cc(-c3cccs3)nc3ccccc23)cc1	-1.1%	6.8	?	-4.0%	?
COC(=O)[C@@]12C[C@@H](CC(=O)NCc3cccs3)C(=O)N(Cc3ccco3)C1=CCC(C)(C)C2	-2.8%	?	?	-1.3%	18.4µM*
CCN(CC)C(c1ccc(C)cc1)c1nnnn1C1CCCCC1 (configuration not stated)	3.1%	-8.3	?	0.2%	18.4µM*
O=C1c2cc([N+](=O)[O-])ccc2-c2cc(Br)c(N=C(NO)C(F)(F)F)cc21	-17.2%	-100.9*	-7.3%	-19.4%	?
COc1cccc(NC(=O)N(CCCN2CCOCC2)C(C)c2cc3cccc(OC)c3o2)c1 (configuration not stated)	-6.1%	-2.2	-25.4%	-2.4%	?
CCOC(=O)C1=CC[C@@H](c2cccc(Br)c2)N(S(=O)(=O)c2ccc(F)cc2)[C@H]1c1cccc(Cl)c1	-0.5%	10.8	20.6µM*	-5.7%	10.3µM*
COC(=O)c1cc(S(=O)(=O)NCC2CCN(Cc3ccc(C)cc3)CC2)cn1C	-3.8%	-7.0	-8.3%	-5.5%	?
COc1ccc(N/C(N)=N/c2nc(CSc3ccc(Cl)cc3)cc(=O)[nH]2)cc1	-1.1%	15.1	?	4.9%	?
COc1ccccc1C(CNc1ccc(S(=O)(=O)N2CCCC2)cc1[N+](=O)[O-])N(C)C (configuration not stated)	?	?	13µM*	-1.6%	?
CC1=C(C(=O)OC2CCCCC2)C(c2ccccc2)NC(=O)N1 (configuration not stated)	-20.4%	-12.0	?	-21.9%	?
CN(C)c1ncc2nc(-c3cccs3)c(=O)n(C3CC3)c2n1	.	.	12.2%	.	-19.5%
Cc1ccc(C(=O)/C=C/c2ccc3c(c2)OCCO3)c(O)c1	-18.1%	-93.3*	?	-19.1%	?
COc1ccccc1NC(=O)Nc1cc(NC(=O)Nc2ccccc2OC)c(C)nc1C	16.4µM*	36.5	?	16.4µM*	?
CCN(CC)C(=O)C1=C(C)N(Cc2ccccc2)C(=O)C(CC(=O)NCCCCc2ccccc2)C1 (configuration not stated)	6.3%	-8.8	23.1µM*	6.8%	25.9µM*
NS(=O)(=O)c1ccc(-c2ccc(/C=N/NC(=O)c3ccc([N+](=O)[O-])cc3)o2)cc1	-0.4%	-3.6	-13.5%	-2.0%	7.7%
COc1ccc(C2(c3ccc(OC)cc3)NC(=O)NC2=O)cc1	3.3%	-4.6	4.0%	1.4%	-4.0%
SMILES	HT1080-NT tox	IL1B secr inh	TDP1 cell CPT	HT1080 IDH1KD tx	DT40 TDP1 no CPT
CCN(CC(=O)Nc1ccc2c(c1)OCCO2)C(=O)C(C)Oc1ccc(F)cc1 (configuration not stated)	-0.6%	-8.2	2.4%	4.6%	-29.7%
CC1CCc2c(sc3nnn(Cc4ccc(F)cc4)c(=O)c23)C1 (configuration not stated)	.	.	3.26µM*	.	25.9µM*
Cc1ccc(-c2nn(-c3ccccc3)cc2NC(=O)CCl)cc1	5.17µM*	-99.7*	3.26µM*	7.31µM*	2.59µM*
COc1ccccc1N(CC(=O)Nc1ccccc1C(=O)N1CCOCC1)S(C)(=O)=O	7.0%	3.8	4.6%	15.9%	13.7%
Cc1ccc2cc(C#N)c(N3CCCN(C(=O)c4cnccn4)CC3)nc2c1	-1.4%	-9.4	?	-1.6%	?
COc1ccccc1C(CCNCc1ccc(N(C)C)cc1)c1ccc(OC(C)C)cc1 (configuration not stated)	?	-100.7*	20.6µM*	?	7.31µM*
COCC1CCN(C(=O)C2CCC(=O)N(Cc3cccc(F)c3)C2)CC1 (configuration not stated)	0.0%	8.8	-2.7%	3.8%	-0.4%
COc1ccc(/C=c2/sc3nc(-c4ccccc4)c(-c4ccccc4)n3c2=O)cc1	15.6%	-1.7	?	13.2%	?
CCOc1ccc(C(=O)CCC(=O)N2CCC(C(=O)OC)CC2)cc1	5.5%	12.9	-1.3%	10.4%	-27.5%
Cc1noc(C)c1S(=O)(=O)NC(=O)C1(C)CCN1C(=O)C1(c2ccc(Cl)cc2)CCC1 (configuration not stated)	-2.2%	11.0	3.1%	7.5%	-0.5%
Cc1c(N(C)S(=O)(=O)c2cccc(C(=O)NCc3cccnc3)c2)c(=O)n(-c2ccccc2)n1C	7.0%	5.1	-3.3%	9.3%	-14.9%
CC(=O)OCC(=O)Nc1cc(C#N)cc(NC(=O)COC(C)=O)c1Cl	.	.	-2.8%	.	-3.3%
CN1CCCN=C1/C=C/c1cccs1	1.4%	0.0	-7.1%	-0.8%	-5.7%
O=C(CN1C2CCCC1CC(NC(=O)c1ccco1)C2)Nc1ccccc1C(F)(F)F (configuration not stated)	10.2%	-24.6	23.1µM*	7.0%	23.1µM*
CCC1(c2ccc(F)cc2)NC(=O)N(CC(=O)N2CCN(C(=O)c3ccco3)CC2)C1=O (configuration not stated)	-0.9%	13.1	6.6%	5.1%	-2.7%
CCOC(=O)C1=C(COC(=O)C(CC)Oc2ccccc2)NC(=O)NC1C (configuration not stated)	-8.4%	14.2	18.0%	-0.6%	-3.8%
